Assay outcomes deposited in PubChem BioAssay by Johns Hopkins Ion Channel Center.
KCNQ2 block = rat KCNQ2 potassium channel inhibitors, primary screen, cell-based, CHO-K1, FluxOR thallium flux, B-score; 310,000 tested, 1.1% active; Potassium voltage-gated channel subfamily KQT member 2 (Rattus norvegicus), O88943; 20 min; hits give low values; B-score at 10 µM;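 active = fluorescence ratio B-score at most minus 3 library SDs, with starting brightness B-score within 2 library SDs, cut at about -5.5 in these data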
KCNQ2 enhance = potentiators of rat KCNQ2 potassium channel. Potassium voltage-gated channel subfamily KQT member 2 (Rattus norvegicus), O88943. CHO-K1 KCNQ2, FluxOR thallium flux fluorescence; hits give high values. B-score at 10 µM. 310,000 tested, 0.54% active. AID 2239, 2010;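 active = fluorescence ratio B-score at least 3 SD of library B-scores, with initial fluorescence B-score within 3 of them, cut at about 5.3 in these data; same plate scores as AID 2156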;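 also: B-score of peak minus minimum over baseline fluorescence ratio after K+ and Tl+ stimulus; positive B-score means potentiation of KCNQ2 with more thallium influx and brighter signal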
The depositor's hits bear a star; i = inactive; / = no result given. In the library only some 1.6% were active in any assay of this set; here they are far more common.

SMILES	KCNQ2 block	KCNQ2 enhance
O=C(COC(=O)CCc1c[nH]c2ccccc12)NCc1ccccc1	i	/
Cc1c(NC(=O)C(C)OC(=O)/C=C/c2ccc3c(c2)OCO3)c(=O)n(-c2ccccc2)n1C (stereo not given)	i	/
CCN1C(=O)CC(c2ccccc2)CC1=O	i	/
COc1nc(SC)nc(Cl)c1Cc1ccc(OC(C)C)cc1	i	/
c1ccc(CSc2ncn[nH]2)nc1	i	/
COc1ccc(-c2ccc(-c3nnc(-c4cc(OC)ccc4OC)o3)cc2)cc1	i	0.4
CC1(C)CC(=O)C(C(C#Cc2ccccc2)C2=C(O)CC(C)(C)CC2=O)=C(O)C1	-5.7*	-5.7
CN1CCN(S(=O)(=O)c2cccc(C(=O)Nc3cc(C(F)(F)F)ccc3N3CCCCC3)c2)CC1	-7.3*	-7.3
CCn1cc(C(=O)NCCN(C)CCc2ccccc2)c(=O)c2cc(S(=O)(=O)N(C)C)ccc21	i	0.95
CC(C)N(C(=O)CSc1nc(Cc2ccccc2)nc2ccccc12)C(C)C	-6.3*	-6.3
O=C(CN1CCOCC1)Nc1nc2ccc(F)cc2s1	i	/
CCc1ccccc1NC(=O)NC(C)c1ccc2c(c1)OCO2 (stereo not given)	i	1.6
COc1ccc(C2(O)CN(c3ccccc3)C3=[N+]2CCS3)cc1OC (stereo not given)	i	/
CC(=O)N1CC(C)Sc2ccc(S(=O)(=O)NCCc3cccc(C)c3)cc21 (stereo not given)	i	0.52
COCCCNCCCOc1ccc(Cl)cc1Br	i	/
CCC(C)(C)n1nnnc1C(c1cc2cc(C)ccc2[nH]c1=O)N1CCCc2ccccc21 (stereo not given)	i	34*
CCCC/C=C/[C@H](c1ccccc1)[C@H](CO)Cc1cccnc1	-5.7*	-5.7
CCc1nc(N2CCN(Cc3ccc4c(c3)OCO4)CC2)c2oc3ccccc3c2n1	-6.5*	-6.5
Cn1c(CC(=O)Nc2ccccc2)c(Sc2ccccc2)c2ccccc21	-6.2*	-6.2
O=C(CN(Cc1ccccc1)S(=O)(=O)c1ccc(F)cc1)NCCC1=CCCCC1	i	/
N/C(=N\OC(=O)N1c2ccccc2Sc2ccccc21)c1ccccc1	-6.5*	-6.5
CCOC(=O)N1CCN(Cc2nc(N)nc(Nc3ccc(C)cc3C)n2)CC1	i	/
CC(C)(C)NC(=O)CSc1nc(Cc2ccccc2)nc2ccccc12	i	/
Fc1cccc(CO/N=C/c2c(-c3ccccc3)nc3ccc(Cl)cn23)c1	-6.8*	-6.8
CC(C)(C)N/N=C1\CC(c2ccccc2)Oc2ccccc21 (stereo not given)	-7.2*	-7.2
SMILES	KCNQ2 block	KCNQ2 enhance
Cc1cc(C)cc(NS(=O)(=O)c2ccc3[nH]c(=O)ccc3c2)c1	i	/
Cc1cc(C)c(C#N)c(OCC(=O)c2ccccc2)n1	i	0.86
COc1c(/C=N/NC(=O)c2ccncc2)c(CCN(C)C(C)=O)cc2c1OCO2	i	0.99
CCCCn1c(=O)[nH]c(=O)c2c1ncn2Cc1ccco1	i	0.89
CC(=O)c1cccc(NC(=O)NCc2ccc3c(c2)OCO3)c1	i	2.1
COc1c(C(=O)Nc2ccccc2N2CCOCC2)cc2ccccc2c1Br	-7.5*	-7.5
O=C(CSc1cccc(C(F)(F)F)c1)NCc1ccccc1	i	16*
Cc1ccc(OCCC(=O)OC(C)C(=O)NC2CC2)cc1 (stereo not given)	i	1.8
COc1ccc(NC(=O)CSC2=NCCN2)cc1	i	/
Cc1cc(C)cc(NC(=O)CCCCCN2C(=O)[C@@H]3Cc4ccccc4CN3C2=O)c1	i	/
CCn1cc(C2=NC(c3ccccc3)CO2)c2ccccc21 (stereo not given)	-5.7*	-5.7
Cc1ccccc1OCCC(=O)OCC(=O)Nc1ccc2[nH]c(=O)[nH]c2c1	i	/
Cc1cc(C)n2c(=O)c3ccc(Cl)cc3nc2c1C#N	i	/
COc1ccc(-n2c(-c3ccc(Cl)cc3)c[n+]3c2CCc2ccccc2-3)cc1	i	/
CN(Cc1ccccc1)C(=O)CCS(=O)(=O)c1ccc2c(c1)NC(=O)CS2	i	0.87
O=C(N/N=C/c1ccco1)C1CC1c1ccccc1 (stereo not given)	i	20*
CC(C)Cc1csc(NC(=O)c2ccccc2Cl)c1C(=O)O	i	/
Cc1cc(C)c2cc(CN(Cc3ccco3)C(=S)NCC3CCCO3)c(=O)[nH]c2c1 (stereo not given)	i	/
CCCOc1ccc(C(=O)N(CC(C)C)c2c(N)n(Cc3ccccc3)c(=O)[nH]c2=O)cc1	i	0.14
CC1=C(C(=O)OC2CCCC2)C(c2ccc(C)o2)C2=C(CC(c3cccs3)CC2=O)N1 (stereo not given)	-5.7*	-5.7
C[C@H](NC(N)=O)C(=O)Nc1ccc2c(c1)OCO2	i	/
O=C(NC(=S)Nc1ccc(Cl)cc1)c1ccccc1	i	/
